In PubChem BioAssay (Tox21) one finds Potency data, which are given here for six molecules.

Assay [1] can be described thus: qHTS assay to identify small molecule antagonists of the estrogen receptor alpha (ER-alpha) signaling pathway using the BG1 cell line in the presence of 0.1 nM 17-beta-estradiol - cell viability counter screen (AID 1259241). Also: nearly all actives have a fitted effect of over 40% in size. Also: potency is read from the fitted curve at half-maximal effect. The essentials:
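VM7Luc4E2 cells (endogenous ER-alpha, 4×ERE-luciferase), hormone-starved 5 days in charcoal-stripped FBS, were treated with compounds plus 0.1 nM 17beta-estradiol for 22 hr at 37C; viability read in same wells as CellTiter-Fluor live-cell protease fluorescence.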
For orientation: qHTS replaces the single test concentration by a dilution series.

Assay [2] is described as follows: qHTS assay to identify small molecule antagonists of the androgen receptor (AR) signaling pathway using the MDA cell line in the presence of 0.5 nM R1881 - cell viability counter screen (AID 1259242). Also: nearly all actives have a fitted effect of over 45% in size. Also: potency is read from the fitted curve at half-maximal effect. The essentials: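 qHTS format. MDA-kb2 (MMTV-luc, AR/GR responsive) + cpd + 0.5 nM R1881 final, 16 hr 37C/0% CO2 → CellTiter-Fluor 30 min → fluorescence intensity.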

For assay [3], the target named is Androgen receptor (Homo sapiens) (UniProt P10275). Kind of assay: qHTS assay to identify small molecule antagonists of the androgen receptor (AR) signaling pathway using the MDA cell line in the presence of 0.5 nM R1881 (AID 1259243). Also: nearly all actives have a fitted effect of over 50% in size. Also: potency is read from the fitted curve at half-maximal effect. The essentials:
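Antagonist mode quantitative HTS in MDA-kb2 MMTV-luciferase cells, agonist R1881 at 0.5 nM final, 16 hr exposure at 37C and 0% CO2, luminescent detection.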

Assay [4] has as its target Estrogen receptor (Homo sapiens) (UniProt P03372). Kind of assay: qHTS assay to identify small molecule antagonists of the estrogen receptor alpha (ER-alpha) signaling pathway using the BG1 cell line in the presence of 0.1 nM 17-beta-estradiol (AID 1259244). Also: nearly all actives have a fitted effect of over 50% in size. Also: potency is read from the fitted curve at half-maximal effect. The essentials:
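Reporter is a stably transfected luciferase under four estrogen responsive elements in VM7Luc4E2 cells expressing native full-length ER-alpha; inhibition of 0.1 nM (final) 17beta-estradiol-driven signal over 22 h is read by luminescence.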

Assay [5] in a line: qHTS assay to identify small molecule HDAC inhibitors (AID 1259364). Also: potency is read from the fitted curve at half-maximal effect.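 Also: wild-type HCT-116 cells with endogenous class I/II HDAC activity; nearly all actives have a fitted effect of over 45% in size.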 In a few lines: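 Quantitative high-throughput format: overnight-seeded HCT-116 cells got compounds for 2 hr at 37C; HDAC-Glo I/II reagent added, 30 min RT, luminescence measured.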
The nature of assay [6]: qHTS assay to identify small molecule HDAC inhibitors - cell viability counter screen (AID 1259365). Also: nearly all actives have a fitted effect of over 50% in size. Also: potency is read from the fitted curve at half-maximal effect. In a few lines: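 Wild-type HCT-116 cells were seeded at 1,500 per well, incubated overnight at 37 C, then exposed to compounds in DMSO for 2hr. Viability was read by CellTiter-Glo luminescence after 30min at room temperature.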
A short description of assay [7]: qHTS assay to identify small molecule agonists of the sonic hedgehog signaling (Shh) pathway - cell viability counter screen (AID 1259366). Also: nearly all actives have a fitted effect of over 50% in size. Also: potency is read from the fitted curve at half-maximal effect. The essentials: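 NIH/3T3-derived 3T3 Gli1-Luc cells (stable Gli1-responsive firefly luciferase reporter) were seeded, rested 4 hr at 37 C/5% CO2, then exposed to compounds in DMSO for 24 hr; viability was read by CellTiter-Fluor fluorescence in the same wells.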

A short description of assay [8]: qHTS assay to identify small molecule antagonists of the sonic hedgehog signaling (Shh) pathway - cell viability counter screen (AID 1259367). Also: nearly all actives have a fitted effect of over 55% in size. Also: potency is read from the fitted curve at half-maximal effect. The essentials: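 Viability was read by CellTiter-Fluor fluorescence in the same wells, reagent added 23 hr into compound treatment and incubated 1 hr at 37C. The 3T3 Gli1-Luc reporter cells (2,000/well) received conditioned medium after compound and ran 24 hr.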

Assay [9] in a line: qHTS assay to identify small molecule agonists of the sonic hedgehog signaling (Shh) pathway (AID 1259368; calls by dose curve; also: series mostly up to about 92 µM; nearly all actives have a fitted effect of over 15% in size). In a few lines:
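Quantitative high-throughput format using a Gli1-driven firefly luciferase reporter line derived from NIH/3T3 cells. After a 24 hr compound treatment at 37 C and 5% CO2, luminescence reported Gli1 response element activity.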

Assay [10] can be described thus: qHTS assay to identify small molecule antagonists of the sonic hedgehog signaling (Shh) pathway (AID 1259369; calls by dose curve; also: potency is read from the fitted curve at half-maximal effect; nearly all actives have a fitted effect of over 45% in size). The essentials:
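Stable Gli1-Luc reporter NIH/3T3 clone; quantitative HTS in stimulated mode with conditioned medium. Luminescence measured after 24hr compound treatment at 37 C.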

Assay [11] is described as follows: qHTS assay to identify small molecule agonists of the androgen receptor (AR) signaling pathway in the presence of an antagonist - cell viability counter screen (AID 1259379). Also: nearly all actives have a fitted effect of over 25% in size. Also: potency is read from the fitted curve at half-maximal effect. The essentials:
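Nilutamide-containing (3.0uM final) MDA-kb2 cultures, 3,000 cells/well, were treated with compounds across 15 concentrations. After 16 hr at 37C with no CO2, cell viability was determined by CellTiter-Fluor fluorescence in the luciferase assay wells.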

A short description of assay [12]: qHTS assay to identify small molecule agonists of the estrogen receptor beta (ER-beta) signaling pathway - cell viability counter screen (AID 1259380). Also: potency is read from the fitted curve at half-maximal effect; nearly all actives have a fitted effect of over 30% in size. In a few lines: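 Steps: plate ER-beta-UAS-bla HEK293T cells, rest 6 hr; add compounds in DMSO; incubate 16 hr at 37C, 5% CO2; add FRET substrate 2 hr; add CellTiter-Glo, wait 30 min at room temperature; read luminescence.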

The nature of assay [13]: qHTS assay to identify small molecule antagonists of the estrogen receptor beta (ER-beta) signaling pathway - cell viability counter screen (AID 1259382). Also: potency is read from the fitted curve at half-maximal effect; nearly all actives have a fitted effect of over 55% in size. The essentials:
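Viability is scored by CellTiter-Glo luminescence (30 min, room temperature) in ER-beta-UAS-bla HEK293T wells already read for reporter fluorescence. Compound exposure lasts 16 hr at 37C alongside 1nM 17-beta-estradiol in charcoal-stripped serum medium.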

The target in assay [14] is Estrogen receptor (Homo sapiens) (UniProt P03372). As to the kind of experiment: qHTS assay to identify small molecule agonists of the estrogen receptor alpha (ER-alpha) signaling pathway in the presence of an antagonist (AID 1259383; calls by dose curve; also: top concentration of the series differs between compounds; nearly all actives have a fitted effect of over 15% in size). In a few lines:
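Readout was ERE-driven luciferase luminescence in VM7Luc4E2 cells, which express full-length ER-alpha endogenously. Compounds were tested at 15 concentrations for 22hr alongside 10.0nM ICI-182,780 (final concentration).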

Assay [15] in a line: qHTS assay to identify small molecule agonists or antagonists of the thyroid stimulating hormone receptor (TSHR) signaling pathway - wild type cell line counter screen (AID 1259384; calls by dose curve). The essentials: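 Counter screen in untransfected Hek293: compounds (15-point titration, triplicate) plus phosphodiesterase inhibitor Ro20-1724 added after 18 h plating; 30 min RT. Intracellular cAMP via competitive d2/cryptate immunoassay, 1 h incubation.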

Assay [16] in a line: qHTS assay to identify small molecule agonists of the estrogen receptor alpha (ER-alpha) signaling pathway in the presence of an antagonist - cell viability counter screen (AID 1259386).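 Also: cells exposed to compounds for 22 h at 37 °C before the viability read; nearly all actives have a fitted effect of over 30% in size.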 Also: potency is read from the fitted curve at half-maximal effect. The essentials: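 In this counter screen, compound effects on VM7Luc4E2 viability were tested in the presence of the antagonist ICI-182,780 at 10.0nM final. Compounds were dosed at 15 concentrations, exposure lasted 22hr, and the CellTiter-Fluor signal was read.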

In assay [17] the target is Thyrotropin receptor (Homo sapiens) (UniProt P16473). Kind of assay: qHTS assay to identify small molecule antagonists of the thyroid stimulating hormone receptor (TSHR) signaling pathway (AID 1259385; calls by dose curve; also: nearly all actives have a fitted effect of over 20% in size). In a few lines: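 Antagonist mode: compound-treated TSHR-expressing HEK293 cells were stimulated with 1.5 ng/mL TSH (final) in presence of Ro20-1724 for 30 min at RT. HTRF cAMP detection after 1 h; each compound tested at 15 concentrations, triplicate.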

In assay [18] the target is Androgen receptor (Homo sapiens) (UniProt P10275). Kind of assay: qHTS assay to identify small molecule agonists of the androgen receptor (AR) signaling pathway in the presence of an antagonist (AID 1259381; calls by dose curve; also: nearly all actives have a fitted effect of over 15% in size). In a few lines:
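Reporter-gene luminescence from MDA-kb2 cells exposed 16hr at 37C (0% CO2) to 15-point compound titrations with 3.0uM final nilutamide as AR antagonist.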

“And” between values parts separate entries of the source, which are not always exact repeats. Equal entries are not always repeated. Results filed as inconclusive are left out. The source made the active and inactive calls. Unless noted, calls follow the shape of the dose curve; as a rule, active = well fitted curve in the direction sought with a large enough effect in the repeat runs; inconclusive = weak or mixed curves; inactive = no such curve, though single readings can be large; an effect the other way counts as inactive or inconclusive.

Sequence of Androgen receptor (Homo sapiens) (P10275 whole entry, looked up): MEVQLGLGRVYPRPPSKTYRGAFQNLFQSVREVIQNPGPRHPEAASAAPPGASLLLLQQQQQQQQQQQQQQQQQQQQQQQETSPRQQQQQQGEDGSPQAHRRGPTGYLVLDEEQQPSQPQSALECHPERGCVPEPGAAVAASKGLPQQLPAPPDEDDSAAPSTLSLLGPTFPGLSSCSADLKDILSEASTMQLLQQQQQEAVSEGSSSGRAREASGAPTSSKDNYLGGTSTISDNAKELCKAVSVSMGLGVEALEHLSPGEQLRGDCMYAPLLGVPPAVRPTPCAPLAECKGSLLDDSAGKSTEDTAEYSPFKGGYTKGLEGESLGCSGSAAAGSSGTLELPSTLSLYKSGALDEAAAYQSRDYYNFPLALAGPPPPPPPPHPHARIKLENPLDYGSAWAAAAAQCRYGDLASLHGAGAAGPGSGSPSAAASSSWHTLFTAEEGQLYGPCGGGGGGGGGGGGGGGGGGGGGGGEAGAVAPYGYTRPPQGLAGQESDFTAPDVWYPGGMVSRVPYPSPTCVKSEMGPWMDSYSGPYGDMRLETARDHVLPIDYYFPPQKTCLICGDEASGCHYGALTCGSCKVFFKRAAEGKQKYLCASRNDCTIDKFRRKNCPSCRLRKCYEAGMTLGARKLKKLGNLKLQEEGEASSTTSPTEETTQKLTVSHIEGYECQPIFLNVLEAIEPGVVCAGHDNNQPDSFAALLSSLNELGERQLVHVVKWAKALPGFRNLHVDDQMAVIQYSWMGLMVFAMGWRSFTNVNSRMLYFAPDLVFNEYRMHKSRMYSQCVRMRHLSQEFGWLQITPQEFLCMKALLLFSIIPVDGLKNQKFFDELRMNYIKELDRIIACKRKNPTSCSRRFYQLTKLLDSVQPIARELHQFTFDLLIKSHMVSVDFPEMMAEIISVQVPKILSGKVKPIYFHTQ
Sequence of Estrogen receptor (Homo sapiens) (P03372 whole entry, looked up): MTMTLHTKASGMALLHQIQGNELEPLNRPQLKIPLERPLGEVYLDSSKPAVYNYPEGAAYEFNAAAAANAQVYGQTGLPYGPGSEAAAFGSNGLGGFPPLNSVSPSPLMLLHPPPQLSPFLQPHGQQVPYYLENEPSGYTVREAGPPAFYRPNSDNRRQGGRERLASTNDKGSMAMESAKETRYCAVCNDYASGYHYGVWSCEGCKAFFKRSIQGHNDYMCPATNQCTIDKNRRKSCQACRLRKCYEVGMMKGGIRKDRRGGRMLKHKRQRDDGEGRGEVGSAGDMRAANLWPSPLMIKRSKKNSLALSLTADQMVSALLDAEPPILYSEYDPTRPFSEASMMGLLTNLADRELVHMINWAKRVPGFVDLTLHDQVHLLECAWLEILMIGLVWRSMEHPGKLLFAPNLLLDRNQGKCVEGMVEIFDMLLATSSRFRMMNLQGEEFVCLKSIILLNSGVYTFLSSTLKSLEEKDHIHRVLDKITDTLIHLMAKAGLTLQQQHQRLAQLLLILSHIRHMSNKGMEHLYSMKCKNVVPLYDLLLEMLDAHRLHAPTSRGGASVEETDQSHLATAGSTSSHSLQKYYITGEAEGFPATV
Sequence of Thyrotropin receptor (Homo sapiens) (P16473 whole entry, looked up): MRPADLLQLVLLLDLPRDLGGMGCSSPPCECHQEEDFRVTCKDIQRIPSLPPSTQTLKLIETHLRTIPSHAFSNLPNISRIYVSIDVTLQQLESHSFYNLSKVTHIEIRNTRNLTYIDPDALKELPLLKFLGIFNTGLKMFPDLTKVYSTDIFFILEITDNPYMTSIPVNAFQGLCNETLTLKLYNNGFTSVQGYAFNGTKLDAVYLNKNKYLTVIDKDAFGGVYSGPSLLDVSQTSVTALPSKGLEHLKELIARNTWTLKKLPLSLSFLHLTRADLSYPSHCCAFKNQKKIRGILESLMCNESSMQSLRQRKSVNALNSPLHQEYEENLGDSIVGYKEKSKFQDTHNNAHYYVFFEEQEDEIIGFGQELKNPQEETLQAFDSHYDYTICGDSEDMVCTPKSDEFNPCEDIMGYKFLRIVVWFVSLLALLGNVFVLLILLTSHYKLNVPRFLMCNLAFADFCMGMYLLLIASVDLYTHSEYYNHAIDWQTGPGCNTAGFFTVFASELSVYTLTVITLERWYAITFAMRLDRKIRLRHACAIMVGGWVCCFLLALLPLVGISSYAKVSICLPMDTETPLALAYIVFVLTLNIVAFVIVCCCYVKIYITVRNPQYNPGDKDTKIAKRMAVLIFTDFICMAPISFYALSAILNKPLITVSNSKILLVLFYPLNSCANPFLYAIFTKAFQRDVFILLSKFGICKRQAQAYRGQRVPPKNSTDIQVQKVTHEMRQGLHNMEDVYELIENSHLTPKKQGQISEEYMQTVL

For the molecule `Fc1ccc(C(OCCN2CCN(CCCc3ccccc3)CC2)c2ccc(F)cc2)cc1`, the Potency is 29.8 µM (active) in [1]; 23.7 µM (active) in [2]; 8.41 µM (active) in assay [3]; 23.7 µM (active) in [4]; 18.8 µM (active) in assay [7]; 21.1 µM (active) in [8]. Also, the Potency was 5.31 µM (active) in assay [10]; 26.6 µM (active) in [11]; 26.6 µM (active) in assay [12]; 26.6 µM (active) in assay [13]; 29.8 µM (active) in assay [16]. For the same molecule, the Potency result in assay [5], in assay [6], in assay [9], in assay [14] and in assay [15] was “inactive” in each case.
As for `O=S1OCC2C(CO1)C1(Cl)C(Cl)=C(Cl)C2(Cl)C1(Cl)Cl` (centres undefined), the Potency result in assay [1], in [2], in [4], in [5], in [6] and in assay [14] was “inactive” each time. Moreover, the Potency result in assay [15], in [17] and in assay [16] was “inactive” throughout. In addition, the Potency is 48.6 µM (active) and 54.4 µM (active) in assay [3]; 48.5 µM (active) in assay [8]; 48.5 µM (active) in [12].
As to `CCOP(=O)(OCC)Oc1nc(Cl)c(Cl)cc1Cl`, the Potency entry in assay [1], in [2], in assay [3], in [6], in [7] and in assay [8] was “inactive” throughout. In addition, the Potency entry in [9], in [11], in [18], in assay [14] and in [16] was “inactive” throughout. For the same molecule, the Potency in assay [12] is 8.58 µM (active).
For the molecule `[O]=[Cr](=[O])([OH])[O][Cr](=[O])(=[O])[OH]`, the Potency result in assay [1], in [2], in assay [5], in assay [6], in assay [9] and in assay [14] was “inactive” in each case. Further, the Potency result in [15] and in assay [17] was “inactive” throughout. Further, the Potency was 30.9 µM (active) and 54.4 µM (active) in assay [3]; 30.9 µM (active) and 30.6 µM (active) in assay [7]; 21.9 µM (active) and 30.6 µM (active) in assay [8]; 1.95 µM (active) and 2.16 µM (active) in assay [10]; 27.6 µM (active) and 54.4 µM (active) in [11]; 24.6 µM (active) and 54.4 µM (active) in assay [12].
Regarding `[Cl][Hg][c]1ccccc1`, the Potency in assay [1] was 9.69 µM (active); in assay [2], 8.63 µM (active); in [3], 2.43 µM (active); in assay [5], 30.6 µM (active); in assay [6] it was 13.7 µM (active); in [7], 0.545 µM (active). Also, the Potency in [8] is 0.864 µM (active); in assay [10], 0.0243 µM (active); in assay [11], 12.2 µM (active); in assay [12], 3.44 µM (active); in assay [13] it was 3.06 µM (active); in assay [16], 17.2 µM (active). Besides, the Potency entry in [14] was “inactive”.
`N#Cc1sc2c(=O)c3ccccc3c(=O)c=2sc1C#N`: the Potency was 5.45 µM (active) in [1]; 13.7 µM (active) in [2]; 4.86 µM (active) in [3]; 2.43 µM (active) in assay [4]; 27.3 µM (active) in [5]; 30.6 µM (active) in [6]. Besides, the Potency is 8.63 µM (active) in assay [7]; 9.69 µM (active) in assay [8]; 3.86 µM (active) in assay [10]; 17.2 µM (active) in assay [11]; 21.7 µM (active) in assay [12]; 17.2 µM (active) in [13]. In assay [16], the Potency is 7.7 µM (active). The Potency result in [9], in [18], in assay [14] and in assay [15] was “inactive” each time.
